# Rows were chosen to be rich in hits. Some 2.5% of all compounds tested hit in one or more screens of this group.
# Anesthetic bind: candidate novel general anesthetic via apoferritin binding | Potency, µM (series often up to 77.5 µM), usual class: inhibitors | AID 485281 | hit rate 0.074% among 350,000 | P02791 | apoferritin/1-aminoanthracene competitive binding, fluorescence; active = well fitted inhibition curve with a large enough effect; inconclusive = small, poorly fitted or top-dose-only effect; inactive = no such curve, though single readings can be large or run the other way; note: nearly all actives have a fitted effect of over 20% in size
# Target sequence (P02791 2-175 limits assumed): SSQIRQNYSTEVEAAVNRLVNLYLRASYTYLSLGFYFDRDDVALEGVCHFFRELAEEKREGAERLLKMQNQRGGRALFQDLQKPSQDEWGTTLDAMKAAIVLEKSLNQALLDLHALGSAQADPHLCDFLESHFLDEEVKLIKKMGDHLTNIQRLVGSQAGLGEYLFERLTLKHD
#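 Steps: apoferritin (10 uM) was premixed with half-saturated 1-AMA in PBS, compounds were pin-transferred, plates stood 10 min at room temperature, fluorescence was read at 380/535 nm, and curves were fitted with a Hill equation.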
# D2 ag-1: agonists of human D2 dopamine receptor (beta-arrestin); P14416; DiscoveRx PathHunter D2 beta-arrestin, luminescence, 90 min; 100% = 57 uM dopamine signal; activation, % (no concentration beside the values); hit rate 0.084% among 360,000; AID 624465; in the data active = activation above about 40%; inconclusive = between about 15% and that limit
#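 Agonist mode: compounds alone added to overnight-plated D2 PathHunter cells for 90 min at 37 C, with 57 uM final dopamine (EC100) defining full response. Beta-arrestin recruitment detected by chemiluminescent reagent, read after 1 h at ambient temperature.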
# D2 PAM-1: potentiates the human D2 dopamine receptor allosterically; P14416; DiscoveRx D2 beta-arrestin cells, luminescence, 90 min; 100% = 57 uM dopamine signal; potentiation, % (test concentration not listed); hit rate 0.23% among 360,000; in the data active = potentiation above about 50%; inconclusive = mostly about 30% to 49%
#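 PathHunter beta-arrestin assay in DiscoveRx D2 cells. Compounds were added with an EC20 of dopamine (50 nM final) for 90 min at 37 deg C. Luminescence was read 1 h after detection reagent, with 57 uM dopamine as the EC100 control.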
# D2 PAM-2: D2 dopamine receptor (human) potentiation; P14416; HEK293 T-REx D2, calcium flux, EC20 dopamine potentiation; potentiation, % at 10 µM; hit rate 0.34% among 340,000; AID 485347;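 active = potentiation over 3 SD above the plate norm, cut at about 30% in these data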
#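 Tetracycline-induced Hek293 Trex D2 cells, force-coupled to calcium, loaded with no-wash calcium dye. Compound added with 180 s kinetic read for agonism, then EC20 dopamine and a further 180 s read for potentiation.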
# D2 ag-2: D2 dopamine receptor (human) agonism | P14416 | HEK293 T-REx D2 cells, calcium flux agonist mode | activation, % at 2 µM | hit rate 0.53% among 340,000 | AID 485358;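 active = activation over 3 SD above normal in the single-dose calcium agonist read, cut at about 30% in these data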
#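 Agonism scored from kinetic calcium signal (1 read/sec, 180 s) following compound pin transfer, after a 10 s baseline. Cells: HEK293 Trex line expressing inducible D2 receptor coupled to calcium, dye-loaded after overnight culture at 30 C.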
# D2 antag: D2 dopamine receptor (human) antagonism | HEK293 TREx D2 cells, calcium flux, dopamine EC80 | inhibition, % at 10 µM | hit rate 2% among 340,000 | AID 485344; in the data active = inhibition above about 30%; inactive = below that, where a call was filed
#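 In this primary screen, negative modulation is detected by tracking calcium flux after an EC80 dopamine challenge in inducible HEK293 T-REx D2 cells preexposed to test compound for 180 s.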
# A number is an active result; i = inactive; ? = inconclusive; nt = no result shown.
SMILES,Anesthetic bind,D2 ag-1,D2 PAM-1,D2 PAM-2,D2 ag-2,D2 antag
COc1ccc(NC(=O)c2ccc(COc3ccccc3OC)o2)cc1OC,i,i,i,i,i,i
COc1cc(CNCCN2CCOCC2)ccc1OCc1cccc(Cl)c1,?,i,i,i,i,42.3
CC1CCN(c2ccc(C(F)(F)F)cc2N)CC1,i,i,i,i,i,i
O=C(O)c1ccc(NS(=O)(=O)c2ccc3c(c2)C(=O)c2ccccc2C3=O)cc1,i,i,i,i,i,i
Cc1ccc2cc3c(NC(=O)CC(C)C)nn(C)c3nc2c1,i,i,i,i,i,i
C=CCNC(=O)CN1C2CCCC1CC(NC(=O)c1ccccc1C)C2 (configuration not stated),i,i,i,40.8,i,i
c1cc2nnnn2nc1N1CCCCCC1,i,i,i,i,i,i
CN1CCN(C2=Cc3ccccc3Sc3cc(F)c(Cl)cc32)CC1,i,i,i,i,i,73.5
O=[N+]([O-])c1cc(Cl)ccc1NCCNc1ncc(C(F)(F)F)cc1Cl,i,i,i,i,i,36.2
Cc1ccc(C(=O)N2CCN(Cc3ccc4c(c3)OCO4)CC2)c(Cl)c1,i,i,i,i,i,72.6
Cc1cccc(C)c1NS(=O)(=O)c1ccc2c(c1)C(=O)c1ccccc1C2=O,i,i,60,i,i,i
O=C(CCc1ccc(O)c(O)c1)N/N=C/c1cc2c(cc1[N+](=O)[O-])OCO2,i,?,i,i,i,i
O=C(NCC1CCCN(Cc2ccccc2F)C1)c1cccc(C(F)(F)F)c1 (configuration not stated),i,i,i,i,i,31.5
CC(C)CC(=O)N1CCN(Cc2cccc(F)c2)CC1,i,i,i,i,i,i
Cc1cc(O)ccc1C1(c2ccc(O)cc2C)OC(=O)c2ccccc21,i,i,i,i,i,i
O=C(CSc1ncccn1)NCc1ccc(Cl)cc1,i,i,i,i,i,35.8
COc1ccc(OC)c(NC(=O)C(Cc2ccccc2)NS(=O)(=O)c2ccc3c(c2)CCC(=O)N3)c1 (configuration not stated),i,nt,nt,i,i,nt
CN(CC(=O)Nc1ccccc1Cl)C(=O)CSc1ncc(C(F)(F)F)cc1Cl,i,i,i,i,i,i
Cc1c(Cl)c([N+](=O)[O-])nn1CC(=O)NCc1ccco1,i,i,i,i,i,42
COc1ccc(C(=S)N2CCOCC2)cc1OC(=O)c1ccc([N+](=O)[O-])cc1,i,i,i,i,i,i
O=C(O)C1CCCCC1C(=O)NCCc1ccncc1 (configuration not stated),i,i,i,i,i,i
CCCCCCOc1cccc(N)c1,?,i,i,i,i,i
COc1ccc(-c2cc(C3CCN(Cc4cccc(C(F)(F)F)c4)CC3)[nH]n2)cc1,i,i,i,i,i,59
Cc1c(O)ccc(NC(=O)/C=C/c2ccccc2)c1C,i,i,i,i,i,35.0
CCOC(=O)CC1C(=O)NCCN1C(=O)c1ccc(C)cc1 (configuration not stated),i,i,i,i,i,i
Cn1c(=O)oc2cc(S(=O)(=O)N3CCCC(C(=O)Nc4nccs4)C3)ccc21 (configuration not stated),i,i,i,i,i,i
Cc1ccc(CN2CCC(c3nc4ccc(Cl)cc4[nH]3)CC2)cc1,?,i,i,i,i,87
CCOC(=O)C1(Cc2ccccc2)CCCN(Cc2ccccn2)C1 (configuration not stated),i,i,i,i,i,i
O=C(CN(CC1CCCO1)C(=O)CNS(=O)(=O)c1ccc(F)cc1)NCc1ccc(F)cc1 (configuration not stated),i,i,i,i,i,36.6
Cc1cc(C(=O)NCCCN2CCN(c3cc(Cl)ccc3C)CC2)n(-c2ccccc2)n1,?,i,i,i,i,47
